In ChEMBL document CHEMBL3988442, “University of Dundee, Small-Polar-MMV Screening Library” (2021):

Tests used:
[1] = molecular target: T1, Aspartate--tRNA(Asp/Asn) ligase (Mycobacterium tuberculosis (strain ATCC 25618 / H37Rv)) (UniProt P9WFW3); assay: Assay for Asp RNA synthetase-1 from Mycobacterium tuberculosis; type: functional; parameters: scale not given: direction of the effect not stated beside the values; conditions: 30 µM; also: in the data most compounds retested in dose-response had high values
T1 sequence (whole entry): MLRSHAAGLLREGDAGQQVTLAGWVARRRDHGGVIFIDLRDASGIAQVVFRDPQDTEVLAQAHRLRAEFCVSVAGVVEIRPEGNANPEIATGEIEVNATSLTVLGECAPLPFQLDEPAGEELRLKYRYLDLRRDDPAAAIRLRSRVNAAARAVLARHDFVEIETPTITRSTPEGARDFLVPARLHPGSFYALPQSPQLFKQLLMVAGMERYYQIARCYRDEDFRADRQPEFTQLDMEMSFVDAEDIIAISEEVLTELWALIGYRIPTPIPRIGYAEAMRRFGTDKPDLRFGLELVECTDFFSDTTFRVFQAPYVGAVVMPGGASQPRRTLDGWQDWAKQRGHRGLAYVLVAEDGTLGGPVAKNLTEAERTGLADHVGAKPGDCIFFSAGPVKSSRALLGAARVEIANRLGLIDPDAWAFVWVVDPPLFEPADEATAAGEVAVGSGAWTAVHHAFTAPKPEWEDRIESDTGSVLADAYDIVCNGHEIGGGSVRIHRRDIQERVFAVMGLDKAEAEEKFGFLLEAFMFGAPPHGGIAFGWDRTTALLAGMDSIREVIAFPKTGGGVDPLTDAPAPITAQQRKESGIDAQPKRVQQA

[2] = molecular target: Shiga toxin 2 (Escherichia coli O157:H7) (UniProt P09385+P09386); assay: E. coli 0.157:H7 Shiga Toxin SOP - stx2 screening assay; type: functional; parameters: scale not given: direction of the effect not stated beside the values; conditions: 30 µM

| SMILES | Percent Effect [1] [%] | Percent Effect [2] [%] |
| --- | --- | --- |
| Cn1nc(C(=O)N2CCCCC2c2nc3cc(F)ccc3[nH]2)ccc1=O (stereo not drawn) | -2.79 | -1.06 |
| CS(=O)(=O)N1CCC2(CC1)CC(CC(=O)N1CCCC1)c1ccccc12 (stereo not drawn) | 5.87 | 8.75 |
| O=C1CC(c2ccccc2F)c2c(n3ccsc3nc2=O)N1 (stereo not drawn) | 1.48 | -23 |
| CC(C)c1nnc2n1CCN(CC(=O)Nc1sccc1C#N)C2 | 8.51 | 16.9 |
| Cc1ccc(C)c(OC2CCN(C(=O)c3ccc(O)nc3)CC2)c1 | -0.922 | 26.4 |
| COc1ccc(CN2C[C@@H]3COC[C@]3(COc3cccnc3)C2)cc1 | -3.56 | -5.5 |
| COc1c(C2CCCN2CC(=O)Nc2nc(C)cs2)c(C)nn1C (stereo not drawn) | -3 | -14.6 |
| CC(C)c1nccn1C1CCCN(C(=O)c2ccnc(N(C)C)c2)C1 (stereo not drawn) | 2.16 | -29.7 |
| O=c1[nH]c2c(c(=O)n1C1CCCCC1)CCC2Nc1ccccc1 (stereo not drawn) | 3.05 | 1.28 |
| Cc1cc(C)n(CC2CCCCN2C(=O)c2ccc3c(c2)OCO3)n1 (stereo not drawn) | -5.57 | -5.42 |
| COc1ccccc1OCC(=O)NS(=O)(=O)c1ccc(Br)s1 | 2.43 | -0.0881 |
| CC(=O)N1CCN(c2cc(C3CN(C)CCO3)nc(C)n2)CC1 (stereo not drawn) | 0.67 | -24.3 |
| O=c1cc2c(nn1CN1CCOCC1)CCC2 | 2.64 | -10.5 |
| O=C(Nc1cnccn1)[C@@H]1COC[C@H]2CN(C3CCCC3)C[C@H]21 | -5.7 | 18 |
| CCc1nnc2n1CCN(CC(=O)Nc1cc(C(C)(C)C)nn1C)C2 | 0.589 | 28.9 |
| COCC(c1cccc(C(F)(F)F)c1)N(C)C(=O)c1ccncc1 (stereo not drawn) | -1.77 | -15.3 |
| COc1ccc2c(c1)CCN(CCC(=O)O)CC2 | 3.94 | -33.8 |
| Cc1cc(N2CCN(Cc3nccn3C)CC2)cc(C)n1 | 2.09 | -75.9 |
| Cc1ccc([C@@H]2CN(S(=O)(=O)C(C)C)C[C@H]2N(C)C)cc1 | 0.183 | 12.9 |
| CCc1nc(C2CCCN2C(=O)c2ccc3c(c2)nc(C)n3C)no1 (stereo not drawn) | -0.367 | 2.43 |
| Cc1cc(C)n(CC(=O)N2CCC(NS(=O)(=O)c3ccccc3)CC2)n1 | 0.878 | 31.2 |
| COc1cccc2c1ccn2CC(=O)N[C@@H](CCSC)C(=O)O | 6.16 | -11.2 |
| CCn1cc2c(n1)CN(Cc1ccoc1)CC2COCC1CC1 (stereo not drawn) | -4.69 | 13.8 |
| O=C(c1ccc(OCC2CC2)nc1)N1CCCC(n2ccnc2)C1 (stereo not drawn) | -9.61 | -43.4 |
| CC(C)c1nnc(CN2CCCC2Cn2cncn2)o1 (stereo not drawn) | -1.37 | -22.4 |

| SMILES | Percent Effect [1] [%] | Percent Effect [2] [%] |
| --- | --- | --- |
| CCc1nc(C2CCCN(C(=O)CN(C)S(C)(=O)=O)C2)no1 (stereo not drawn) | -3.98 | -6.61 |
| Cc1cc(N2CCN(Cc3ccccc3)CC(O)C2)cc(C)n1 (stereo not drawn) | -5.25 | -16.3 |
| NS(=O)(=O)c1ccc(NC(=O)CSc2ccc3c(c2)CCC3)cc1 | 3.87 | -78.8 |
| O=C(NCCOc1ncc(Cl)cc1Cl)c1ccncc1 | 5.64 | -19.5 |
| CN(C)c1cc2c(nn1)CCN(C(=O)C1CCc3ccccc31)C2 (stereo not drawn) | 5.85 | 5.96 |
| Fc1ccc(CN2CCC(c3n[nH]c4nccnc34)CC2)cc1F | 0.372 | -8.59 |
| O=C(c1cnoc1)N1CCC[C@]2(C[C@@H](OCc3ccccn3)CO2)C1 | -4.58 | -20.4 |
| Cc1ccc(-c2nc(CN3CCOC(Cn4cccn4)C3)cs2)o1 (stereo not drawn) | -1.71 | -9.02 |
| Cc1cc(C)n(CC2CCCN2CC(=O)N(C)Cc2cnn(C)c2)n1 (stereo not drawn) | -0.211 | 21.8 |
| CN(C)C(=O)CN1C(=O)CCC12CCN(Cc1ccc(F)cc1)CC2 | 1.43 | -5.2 |
| COCCN1C[C@@H](C)[C@@]2(COCCN(C(=O)Cc3ccccc3)C2)C1 | 1.75 | -6.45 |
| CN(C)c1ccc(CN(CCCn2ccnc2)Cc2c[nH]cn2)cc1 | 0.194 | -38.9 |
| Nc1cc(N2CCCC2c2cnccn2)ncn1 (stereo not drawn) | 6.36 | 0.702 |
| COc1ccc(C(=O)NCCCn2ccnc2)c(OC)n1 | -1.77 | -22.8 |
| CCOc1ncccc1NC(=O)NCC(O)c1ccccc1OC (stereo not drawn) | -0.742 | -2.67 |
| Cc1csc2c(=O)n3c(nc12)CCN(C(=O)c1cccnc1)CC3 | -0.521 | 6.12 |
| CC(CNC(=O)c1ccc(Cl)cc1I)N1CCCC1 (stereo not drawn) | -0.881 | -18.5 |
| CN(CC1CC1)C(=O)CN(Cc1cccc(O)c1)C1CCC(O)CC1 (stereo not drawn) | -0.296 | 6.41 |
| Cc1nc(C)n(CC2CN(CCCOc3ccccc3C)CCO2)n1 (stereo not drawn) | 1.31 | 4.82 |
| CCOc1cc(C)nc(N2CCN(C(=O)c3ccnn3C)CC2)n1 | -2.8 | 2.54 |
| Cn1nc2c(cc1=O)CN(Cc1nnc(C3CC3)o1)CC2 | 47.1 | -53.6 |
| CCOc1ccc(C(C)NC(=O)N2CCC(C(N)=O)CC2)cc1OC (stereo not drawn) | -0.725 | 10.2 |
| COc1ccc(-c2nc(CN3CC(n4nc(C)cc4C)C3)no2)cc1 | 5.02 | -49.6 |
| Cc1nc(C2CCN(C(=O)c3ccc(=O)n(C)c3)CC2)c2sccn12 | 3.56 | -17.4 |
| CC(C)(C)c1ncc(C(=O)NCCS(N)(=O)=O)s1 | -1.74 | 28.8 |

| SMILES | Percent Effect [1] [%] | Percent Effect [2] [%] |
| --- | --- | --- |
| CN(C)CCOCC1CN(Cc2ccsc2)Cc2ccnn2C1 (stereo not drawn) | -0.625 | 3.55 |
| COC(=O)c1cccc(NS(=O)(=O)c2cnc(NC(C)=O)s2)c1 | -3.37 | -26.3 |
| CCN1CCN(c2ccc(F)cc2C(C)NCc2noc(C)n2)CC1 (stereo not drawn) | -3.26 | -6.75 |
| CN(C)C(=O)N1C[C@@H]2COC[C@]2(CNS(C)(=O)=O)C1 | -0.382 | -0.0161 |
| CCCC(=O)N1CCC2(CC1)CC(NC(C)=O)c1ccccc1O2 (stereo not drawn) | -5.26 | -24.9 |
| Cc1ccc(-c2nc(CN3CCc4nn(C)c(=O)cc4C3)co2)cc1 | 40.1 | -3.75 |
| Cc1cnn(CC2CN(c3cnc4ccccc4n3)CCO2)c1 (stereo not drawn) | -11.1 | -0.837 |
| CC1CN(C)CCN1C(=O)c1ccn(-c2cccc(Cl)c2)n1 (stereo not drawn) | -2.06 | -4.97 |
| Cc1cnn(CC2CCCCN2C(=O)c2ccnc(N(C)C)c2)c1 (stereo not drawn) | 1.07 | 16.2 |
| Cn1ccc(C(=O)NC2CCC23CCN(C(=O)N2CCCC2)CC3)c1 (stereo not drawn) | -3.32 | -4.99 |
| CN1CC(=O)N(c2ccccc2)CC12CCN(CC1CC1)C2 (stereo not drawn) | 3.68 | -5.63 |
| CS(=O)(=O)N1C[C@@H]2CC[C@H](C1)N(Cc1cscn1)C2=O | 0.593 | -13.6 |
| CC(C)N1CCCC2(CCN(C(=O)CCCn3cncn3)C2)C1=O (stereo not drawn) | -0.717 | 11.1 |
| CN1C(=O)C[C@@H]2[C@@H]1CCN2S(=O)(=O)Cc1ccccc1 | -2.58 | -4.62 |
| CN(Cc1ccco1)C[C@H]1OC[C@@H]2CCN(Cc3nccs3)C[C@@H]21 | 4.31 | -45.7 |
| CC(C)=CCN(C)C1CCCN(Cc2noc(C)n2)C1 (stereo not drawn) | 3.23 | 25.2 |
| Cc1c[nH]cc1C(=O)N1CCN(Cc2nc(C(C)C)no2)CC1 | -3.47 | 9.19 |
| Cc1nc(CN2CCCC(CCc3ccc(F)cc3F)C2)c[nH]1 (stereo not drawn) | -7.38 | -3.15 |
| O=C(CCCc1ncc(-c2ccccc2)o1)N1CCN(CCO)CC1 | -1.6 | -44.5 |
| COCCNS(=O)(=O)c1ccc2c(c1)CCN(C(=O)c1cncn1C)C2 | 0.891 | -23.1 |
| c1ccc(-c2noc(CN3CCC(c4ccn[nH]4)CC3)n2)cc1 | 0.903 | -15.7 |
| Cc1ccc(C(=O)N(C)Cc2cscn2)c(=O)[nH]1 | 0.749 | 8.36 |
| CN(CCc1cccs1)C1CCCN(Cc2noc(C3CC3)n2)C1 (stereo not drawn) | -1.53 | 16.2 |
| CCO[C@@H]1CO[C@@]2(CCCN(S(=O)(=O)c3cccnc3)C2)C1 | 9.04 | -20 |
